High-throughput results from PubChem.
Not all results are given here.
aSyn 5UTR act – Activators working through SNCA 5'UTR binding (MLPCN); alpha-synuclein 5'UTR reporter, activators screen; activity score, % (tested at 7.5 µM), hits read low; 300,000 compounds, 7.1% hits; in the data active means activity score below about -60%
Numbers without * were called inactive.

SMILES | aSyn 5UTR act
Cn1c(SCCOc2ccc(F)cc2)nnc1-c1ccncc1 | -62*
COc1ccc(NC(=O)c2cnc(SC)nc2)cc1 | -124*
N/C(=N\OC(=O)COc1ccc(Br)cc1Cl)c1cccnc1 | -155*
O=C(Nc1cnc2ccccc2c1)C1COc2ccccc2O1 (stereo not drawn) | -167*
CC(=O)c1csc(Nc2ccccc2Cl)n1 | -121*
Oc1ccc(/C=N/Nc2cccc3cccnc23)c(O)c1 | -405*
Cc1ccc(NC(=O)Nc2cccs2)nc1 | -168*
Cc1cccc(NC(=O)Nc2ccc(C)cc2Br)c1 | -79*
COc1ccc(/C=C2\CCC(C3CCCC3)C2=O)cc1OC (stereo not drawn) | -75*
O=C(c1ccc(Cl)cc1)c1coc2ccc(O)cc12 | -128*
O=C(NNC(=S)Nc1ccc(Cl)cc1)c1cccs1 | -125*
Cc1ccc2nc(Cl)c(-c3ccccc3)cc2c1 | 74
O=C1C(Cl)=C(NCC2CCCO2)C(=O)N1CCc1ccccc1 (stereo not drawn) | -183*
Nc1nn(-c2cccc(F)n2)cc1-c1ccccc1 | -113*
COc1ccc2c(c1)O[C@@H](c1cccc(C(F)(F)F)c1)[C@H](O)C2=O | 62
NS(=O)(=O)c1cccc(NC(=S)NC(=O)C23CC4CC(CC(C4)C2)C3)c1 | -62*
Cc1ccc(CNC(=O)NCc2ccccc2)cc1 | -63*
CCOc1ccccc1C(=O)N1CCN(c2cccc(Cl)c2)CC1 | 95
COc1cccc(-c2nc(=S)c3c(n2Cc2ccco2)CCCC3)c1 | -89*
Cc1ccc(Nc2nc3c(c(=O)[nH]2)CCCC3)cc1 | -143*
c1ccc(COc2ccc3nocc3c2)cc1 | -104*
COc1nc(NCCN2CCOCC2)nc(Nc2ccccc2)n1 | -101*
O=C(Nc1nc2ccccc2s1)c1cccc(N2C(=O)CCC2=O)c1 | -82*
Nc1ccc2nc(-c3ccc(Cl)cc3)[nH]c2c1 | -176*
Oc1ccc(Br)cc1/C=N/n1cnc2ccccc21 | -262*
SMILES | aSyn 5UTR act
CCOC(=O)c1cnn(-c2ncnc3c2cnn3C)c1N | -94*
COc1cc(/C=C2/SC(=S)N(Cc3ccccc3)C2=O)ccc1O | -67*
CCS(=O)(=O)N1CCC(C(=O)Nc2ccc3c(c2)CCC3)CC1 | -83*
Cc1ccc(-n2nnnc2SCC(=O)Nc2sc(C)c(C)c2C#N)cc1C | -71*
Oc1ccccc1/C=N/Nc1ccccc1 | -133*
COc1cc(/C=C2/CC/C(=C/c3ccc(O)c(OC)c3)C2=O)ccc1O | -71*
O=C1C(Cl)=C(N2CCOCC2)C(=O)N1CCc1ccccc1 | -212*
O=S(=O)(Cc1noc(-c2ccccc2Cl)n1)c1ccccn1 | -70*
CCCS(=O)(=O)N1CCCC(C(=O)Nc2ccc3c(c2)CCC3)C1 (stereo not drawn) | -71*
COc1cccc(-c2nc(-c3ccc4c(c3)NC(=O)CO4)cs2)c1 | -197*
COc1c(C(=O)Nc2ccc(Br)cn2)ccc2ccccc12 | -167*
O=C1c2c(Br)c(Br)c(Br)c(Br)c2C(=O)N1c1ccccn1 | -112*
COC(=O)c1c(NC(=O)COc2ccc(Cl)cc2)sc2c1CC(C)(C)NC2(C)C | 83
CNc1oc(/C=C/c2ccccc2)nc1C#N | -275*
Cc1ccc(C)c(NC(=O)c2cc3ccccc3o2)c1 | -172*
C=CCSc1ncc(C(=O)OCC)c(N)n1 | -101*
Cc1ccccc1-c1cc(-c2ccccc2O)on1 | -216*
COc1cc2ccccc2cc1C(=O)Nc1ccc(Cl)cn1 | -111*
N#Cc1c(/N=C/c2ccc(-c3ccccc3C(=O)O)o2)sc2c1CCCC2 | -78*
COc1cc2ccccc2cc1C(=O)Nc1ccc(O)cc1 | -138*
Cc1cccc(NCc2cccc3ccccc23)n1 | -67*
COc1ccc(OC)c(-c2cc(C(=O)Nc3c(C)nn(Cc4ccc(Cl)cc4)c3C)no2)c1 | 58
COc1cc(C2C3=C(Nc4ncnn42)c2ccccc2CC3)cc(OC)c1OC (stereo not drawn) | 83
O=C1C2C3CCC(C3)C2C(=O)N1c1ccc(OS(=O)(=O)c2ccccc2)cc1 (stereo not drawn) | -178*
Cc1ccc(O)c(C(=O)/C=C/c2ccc3c(c2)OCCO3)c1 | -82*
SMILES | aSyn 5UTR act
C=CCNc1nc(-c2cc3ccccc3o2)cs1 | -73*
CCOC(=O)c1cn(CC)c2c(ccc3ccccc32)c1=O | -90*
O=C(Nc1ccc(-c2nc3c(ccc4ccccc43)o2)cc1)c1ccco1 | -165*
COc1ccc(O)c(/C=N/NC(=O)c2ccc(OCc3cccc(Br)c3)cc2)c1 | 82
CCN(CC)CCN1C(=O)/C(=C\c2ccc(Cl)c([N+](=O)[O-])c2)SC1=Nc1ccc(OC)cc1 | 74
O=C(CCl)NCc1cc(-c2ccc(Cl)cc2)no1 | -65*
CCN1CCN(C(=O)c2cc(COc3ccc(C(C)=O)cc3OC)on2)CC1 | -146*
COc1cccc(NC(=S)NCc2cccs2)c1 | -72*
COc1ccc(NC(=O)Nc2cc(C)ccc2F)cc1 | -164*
Cc1ccc(C(=O)NC2=NCCS2)cc1Cl | -110*
O=C(Nc1ccc2c(c1)Cc1ccccc1-2)c1cccnc1 | -122*
Cc1cc(OCc2cc(C(=O)N(C)CCc3cnn(C)c3)no2)cc(C)c1Cl | -145*
CCOc1ccc2nc(S(N)(=O)=O)sc2c1 | -176*
CC(=O)c1cc2c(=O)c3ccccc3oc2nc1C | -116*
O=C1C2C3C=CC(C4CC34)C2C(=O)N1/N=C/c1c[nH]c2ccccc12 (stereo not drawn) | -141*
O=C(Nc1ccc2c(c1)OCO2)N1CCN(c2ccccc2Cl)CC1 | -187*
CCCCOc1ccc(C(=O)N=c2sccn2C)cc1OC | -164*
O=c1c(O)c(-c2ccc(O)c(O)c2)oc2cc(O)cc(O)c12 | -109*
COC(=O)Cn1c(C)nc2c(sc3nc(C)cc(C)c32)c1=O | -76*
C/C(=N\NC(=O)c1cc(Cl)ccc1O)c1ccc(Br)s1 | -76*
Nc1nonc1-n1nnc(C(=O)N/N=C/c2ccc(OCc3ccccc3)cc2)c1CN1CCCCC1 | -112*
Cc1nnc(SCC(=O)Nc2nc(-c3ccccc3)cs2)n1N | -81*
Cc1ccc(C(=O)C2Oc3ccccc3C3CC(c4ccc(C)cc4)=NN23)cc1 (stereo not drawn) | -82*
COc1ccc(/C=N/Nc2cc(C)nc3c(C)cccc23)cc1 | -81*
CCN(CC)S(=O)(=O)c1cc(C(=O)NC2CCCCC2)ccc1C | -111*
SMILES | aSyn 5UTR act
COc1cccc(C(=O)Oc2c(Br)cc(Br)cc2/C=N/NC(=O)c2cc(C)[nH]n2)c1 | 64
N#C/C(=N/Nc1ccc([N+](=O)[O-])cc1)C(=N)N1CCCCC1 | -86*
O=C(NCCc1cccs1)c1cccs1 | -147*
O=C(/C=C/Nc1ccc(F)cc1)c1ccco1 | -144*
Cc1ccc(NC(=O)c2cc(C)n(-c3cccc(C)c3)c2C)cc1 | -62*
Cc1nc2ccc(NC(=O)N(C(C)C)C(C)C)cc2s1 | -90*
CCOC(=O)c1cnc(SCC(=O)c2ccccc2)nc1N | -141*
S=C(N=Nc1ccccc1)NNc1ccccc1 | -132*
Cc1ccsc1CN(C)C(=O)CCc1nnc(COc2ccccc2)o1 | -62*
O=c1c(-c2ccc3c(c2)OCCO3)coc2c(CN3CCOCC3)c(O)ccc12 | -94*
COc1cn(-c2ccccc2)nc1C(=O)Nc1ccc(C)cc1 | -90*
Cc1ccccc1Nc1nc2ccccc2s1 | -220*
